For 40 molecules, growth results are on record in PubChem BioAssay (NCI).

About 83,000 compounds went through this panel and 20% of them were active in at least one assay; those are over-represented in the sample as a whole.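 A percent growth of 40 corresponds to 60% growth inhibition; 0 means no net growth; -100 means all cells died. Active threshold: below 10.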 Unmarked numbers belong to inactive results. Calls of active or inactive are those of the source.

In this assay the test system is NCI/ADR-RES ovarian. Description: NCI-60 one-dose screen, 48 h (100 = growth as untreated, 0 = no growth, -100 = all killed). As to conditions: 10 µM unless noted. As to the method: Growth inhibition of the NCI/ADR-RES human […] tumor cell line is measured as a screen for anti-cancer activity. Cells are grown in 96 well plates and exposed to the test compound for 48 hours. Compounds are tested at a single concentration, which is 10^-5 M for most compounds. The reported endpoint is percent growth (GI% or GIPRCNT), where numbers from 0 - 100% represent growth inhibition, and numbers from -100% - 0 represent cell death. For example, a value of 40 represents 60% growth inhibition. A value of 0 means no net growth occurred over the course of the experiment. A value of -40 indicates 40% of cells at the beginning of the experiment died by the end of the experiment. A value of -100 means all cells are dead at the end of the experiment.
NCI-60 Human Tumor Cell Lines Screen was performed using the standard one-dose NCI protocol, which is described in more detail at https://dtp.cancer.gov/discovery_development/nci-60/default.htm.
Compounds with GIPRCNT values below 10 were considered active. Activity score was based on GIPRCNT using the following formula: […]
Score is 0 for GIPRCNT values of 100 or above, 50 for GIPRCNT values of 0, and 100 for GIPRCNT values of -100.
Turning to `Cn1cc(-c2csc(-c3cn(CCCN4CCCCC4)c4ccc(Br)cc34)n2)c2cccnc21`, the growth is 19.9%. Next, `N=C(N)N=Nc1ccc(O)cc1`: 36.8% [100 µM]; `COc1cnc2c(c1)C(=O)c1c-2n(CCCNC2=NCCS2)c(=O)c2cc([N+](=O)[O-])ccc12`: -8.56% (active); `C(=C\c1c[nH]c2ccccc12)/c1ccc2ccccc2n1`: 72.1%.

Regarding `COc1ccc(-c2nc3ccccn3c2-c2nc3ccc(Cl)cc3[nH]2)cc1`, the growth was 90.3%. For the molecule `COc1cc(-c2c(C#N)c(-c3cccs3)nc3c2c(-c2ccccc2)nn3-c2ccccc2)ccc1O`, the growth was 88.9%.

Take `N#CC1=C(N)Oc2c(c(N)nn2-c2ccccc2)C1c1ccc(Cl)cc1Cl` (stereo not given): the growth is 100%.

Regarding `COC(=O)[C@]12CC[C@@H](C)[C@H](C)[C@@H]1C1=CC[C@@H]3[C@@]4(C)C[C@@H](OC(C)=O)[C@H](OC(C)=O)[C@@](C)(COC(C)=O)[C@@H]4[C@H](O)C[C@@]3(C)[C@]1(C)CC2`, the growth is 10.5%. As to `COc1cnc2c(c1)C(=O)c1c-2n(CCCNCCN2CCOCC2)c(=O)c2cc([N+](=O)[O-])ccc12`, the growth is 7.12% (active). Under `O=C1CCN2C(=O)Nc3ccccc3C2C1` (stereo not given) stands 107%.

With `COC(=O)C(Cc1ccccc1)n1cc(COc2nc(Cl)nc(Nc3ccc(Cl)cc3)n2)nn1` (stereo not given), the growth is 101%. Next, `COc1cccc(-c2nn(-c3ccccc3)cc2-c2ccnc(NCCCNS(=O)(=O)c3ccccc3)c2)c1`: 21.1%; `Cn1c2c(Cl)c(Cl)ccc2c2c(C#N)c[nH]c(=O)c21`: 103%. Under `O=C(/C(=C(\C(=O)c1ccccc1)c1ccccc1)c1ccccc1)c1ccccc1` stands 45.4%; under `N#Cc1cnc2cc(OC[C@@H](O)CO)c(NC(=O)C3CCCC3)cc2c1Nc1ccc(OCc2cccc(F)c2)c(Cl)c1`, 63.3%; under `COC(=O)[C@]12CC[C@@H](C)[C@H](C)[C@@H]1C1=CC[C@@H]3[C@@]4(C)C(c5ncon5)=C[C@@](C)(CO)C4=CC[C@@]3(C)[C@]1(C)CC2`, 6.21% (active). For the molecule `CC1c2ccccc2N(S(=O)(=O)c2ccccc2)C1C` (stereo not given), the growth was 70.4%. For `COC(=O)[C@]12CC[C@@H](C)[C@H](C)[C@@H]1C1=CC[C@@H]3[C@@]4(C)CC(=O)[C@H](OC(=O)c5ccco5)[C@@]5(C)COC(=C45)C[C@@]3(C)[C@]1(C)CC2`, the growth is 33.3%. As to `Cc1cccc2c1NC(=O)[C@@]21[C@H](C(=O)c2ccccc2)[C@]2(C(=O)Nc3ccccc32)[C@H]2CCCN21`, the growth is 109% [100 µM].

Regarding `Nc1c2c(nc3ccc(Cl)cc13)CC(c1ccc(O)cc1)CC2=O` (stereo not given), the growth was 25.1%.

Consider `COc1ccc(-c2nc(Nc3ccc(-c4nc5ccccc5[nH]4)cc3)nc(N3CCOCC3)n2)cc1`, for which the growth is 34.2%. Next, `COc1cc2ncnc(Nc3ccc(OCc4cccc(F)c4)c(Cl)c3)c2cc1NC(=O)C1CCCC1`: 71.6%; `COc1cccc(-c2nn(-c3ccccc3)cc2-c2ccnc(NCCCO)c2)c1`: 7.32% (active). Next, `COc1ccc2c(c1)C/C(=C\c1cc(-c3cc(OC)c(OC)c(OC)c3)n[nH]1)C2=O`: 83.4%. Under `c1ccc(CN2C(c3ccccc3)=Nc3ccccc3C2c2c[nH]c3ccccc23)cc1` (stereo not given) stands 30.2%. With `C/C(=N\Nc1ccc2ccccc2n1)c1ccccn1`, the growth is 1.66% (active). Under `COC(=O)[C@]12CC[C@@H](C(=O)/C=C/c3cccnc3)[C@@H]1[C@H]1CC[C@@H]3[C@@]4(C)C/C(=C/c5cccnc5)C(=O)C(C)(C)[C@@H]4CC[C@@]3(C)[C@]1(C)CC2` stands -39.4% (active); under `COc1cnc2c(c1)C(=O)c1c-2n(CCCN2CCN(CCO)CC2)c(=O)c2cc([N+](=O)[O-])ccc12`, 111%; under `C=COCCCCCCCCCCCCCCCCCC`, 98.9%. Under `Clc1ccc(Cn2cc(-c3nc4ccc(Br)nc4n3Cc3ccc(Cl)cc3)c3cccnc32)cc1` stands 90.8%; under `CC/C=C\C[C@H]1CC=C2C(=O)C=C[C@@H]2CC=CCCCC(=O)O[C@@H](CCCCC)CC=C2C(=O)C=C[C@@H]2CC=CCCCC(=O)O[C@@H](CCCCC)CC=C2C(=O)C=C[C@@H]2CC=CCCCC(=O)O[C@@H](CCCCC)CC=C2C(=O)C=C[C@@H]2CC=CCCCC(=O)O1`, 92.6% [7.9 µM]. Under `Fc1ccc(Nc2ccc3c(OCCCN4CCOCC4)cccc3n2)cc1F` stands 76.9%. For `C#CCn1c2c(c3ccccc31)C[C@]1(C)[C@H]3CC[C@@H]4[C@@H]5C(=CCC[C@H]5C(=C)C)CC[C@@]4(C)[C@]3(C)CC[C@H]1C2(C)C`, the growth was 106%. Next, `CCCCC/C(=C\c1ccccc1)C1OC(C)C(C)O1` (stereo not given): 100%; `O=S(=O)(NCCNc1cc(-c2cn(-c3ccccc3)nc2-c2cccc(O)c2)ccn1)c1ccc(F)cc1`: 17.9%; `COc1ccc(-c2cc(=O)oc3ccc(Cl)cc23)cc1F`: 6.24% (active). With `COc1ccc(/C=C/C(=O)c2ccc([N+](=O)[O-])cc2)cc1`, the growth is 106%. Under `COc1ccc(C2C(C#N)=C(N)Oc3c2sc2c(F)cccc32)cc1` (stereo not given) stands 6.69% (active).

As for `NC(Cc1ccc(O)cc1)C(=O)N/N=C/c1ccccc1O` (stereo not given), the growth was 102%. Under `COc1ccc(C2CC(=O)c3c(nc4ccc(Cl)cc4c3N)C2)cc1` (stereo not given) stands 105%.
